Results filed as inconclusive are left out. A call without a number means that no potency is given here. Unmarked numbers belong to inactive results. Activity calls are given as the source filed them. Unless noted, the call rests on the fitted dose curve; in most records, active means well fitted curve in the direction sought with a large enough effect in the repeat runs; inconclusive means weak or mixed curves; inactive means no such curve, though single readings can be large; an effect the other way counts as inactive or inconclusive.
Assays:
[1] = biological target: Retinoic acid receptor RXR-alpha (Homo sapiens) (UniProt P19793); assay: qHTS assay to identify small molecule agonists of the RXR signaling pathway (AID 1159527; calls by dose curve; further: nearly all actives have a fitted effect of over 35% in size)
Outline: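 Agonist mode; 9-cis retinoic acid positive control. HEK 293T UAS-bla reporter cells, 2% charcoal-stripped FBS, 16 hr compound exposure at 37 C/5% CO2. LiveBLAzer B/G FRET substrate 2 hr RT; ex 405, em 460/530 nm.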

[2] = qHTS assay to identify small molecule agonists of the RXR signaling pathway - cell viability counter screen (AID 1159529); further: nearly all actives have a fitted effect of over 50% in size
Outline: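 Luminescence from CellTiter-Glo (30 min, RT) measured viability in the same wells as the beta-lactamase reporter readout. Cells: GeneBLAzer RXR-alpha HEK 293T, 2% charcoal-stripped FBS. Compound exposure 16 hr, 37 C.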

[3] = qHTS assay to identify small molecule antagonists of the retinoid acid receptor (RAR) signaling pathway - cell viability counter screen (AID 1159551); further: nearly all actives have a fitted effect of over 35% in size
Outline: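 Cells (C3RL4) are plated, incubated overnight, dosed with compound in DMSO, then given retinol at 1 uM final. After 6 h at 37 C, CellTiter-Glo is added and luminescence read following 30 min at room temperature.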

[4] = qHTS assay to identify small molecule antagonists of the retinoic acid receptor (RAR) signaling pathway (AID 1159552; further: nearly all actives have a fitted effect of over 50% in size)
Outline: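 Luminescence from a RARE luciferase reporter in C3RL4 cells served as read-out. Cells received compounds together with 1 uM final retinol and incubated 6 hr at 37 C before detection reagent was added for 30 min at room temperature.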

[5] = qHTS assay to identify small molecule agonists of the retinoic acid receptor (RAR) signaling pathway (AID 1159553); details: C3RL4 RARE luciferase reporter, agonist, 6 h; activation: at 73.3 µM (top of the series)
Outline: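 Seed C3RL4 reporter cells at 1,000 per well and incubate overnight at 37 C. Add compounds in DMSO, incubate 6 hr. Add luciferase reagent, wait 30 min at room temperature, read luminescence.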

[6] = qHTS assay to identify small molecule antagonists of the estrogen related receptor (ERR) signaling pathway from Tox21 library - cell viability counter screen (AID 1224834); further: nearly all actives have a fitted effect of over 30% in size
Outline: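 ERR cells, 2,000/well; 6 h settle at 37 C/5% CO2; pin-tool compound transfer in DMSO; 17.5 h at 37 C; CellTiter-Fluor, 30 min; fluorescence intensity.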

[7] = biological target: Luciferin 4-monooxygenase (Photinus pyralis) (UniProt P08659); assay: qHTS assay to identify small molecule inhibitors of firefly luciferase (AID 1224835); further: nearly all actives have a fitted effect of over 25% in size; further: potency means the concentration at half of the fitted maximal effect
Outline: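 Quantitative HTS format; KM concentrations of both substrates. Purified P. pyralis FLuc activity quantified from luminescence images.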

[8] = qHTS assay to identify small molecule agonists of the constitutive androstane receptor (CAR) signaling pathway - cell viability counter screen (AID 1224836); further: nearly all actives have a fitted effect of over 45% in size
Outline: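 Viability read-out: CellTiter-Fluor fluorescence after 23 h compound exposure at 37 C/5% CO2 in double-stable HepG2-CYP2B6-hCAR cells, with PK11195 present at 0.75 uM final; compounds tested in 15-point titration.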

[9] = qHTS assay to identify small molecule antagonists of the constitutive androstane receptor (CAR) signaling pathway - cell viability counter screen (AID 1224837); further: nearly all actives have a fitted effect of over 45% in size
Outline: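 Viability was measured with CellTiter-Fluor in a HepG2 line carrying stably transfected hCAR and a CYP2B6-2.2kb construct. Cells were exposed for 23 hr at 37 C to 15 compound concentrations with 50 nM CITCO as agonist.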

[10] = biological target: Nuclear receptor subfamily 1 group I member 3 (Homo sapiens) (UniProt Q14994); assay: qHTS assay to identify small molecule antagonists of the constitutive androstane receptor (CAR) signaling pathway (AID 1224838);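 further: HepG2 cells stably expressing hCAR with CYP2B6 luciferase reporter stimulated by CITCO; nearly all actives have a fitted effect of over 40% in size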
Outline: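 Antagonist mode used CITCO at a final 50 nM to activate CAR in human hepatoma HepG2 cells carrying stable hCAR and a 2.2 kb CYP2B6 promoter-luciferase construct. Compounds were tested at 15 concentrations over 24 h, with luminescence as the end point.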

[11] = qHTS assay to identify small molecule antagonists of the estrogen related receptor signaling pathway with the pleiotropic PPARgamma coactivator (PGC) from Tox21 10K library - cell viability counter screen (AID 1224840; active means well fitted cell-killing curve with a large enough effect in the repeat runs, not every such curve was filed as active; further: nearly all actives have a fitted effect of over 40% in size)
Outline: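 Multiplexed viability counter screen in the PGC/ERR cell line: cells treated with DMSO-dissolved compounds for 17.5 hours at 37 C, then viability measured as CellTiter-Fluor fluorescence.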

[12] = qHTS assay to identify small molecule antagonists of the estrogen related receptor signaling pathway with the pleiotropic PPARgamma coactivator (PGC) from Tox21 10K library (AID 1224841; call rule not given here; further: actives are mostly falling curves and most rising ones were filed inactive; nearly all actives have a fitted effect of over 50% in size)
Outline: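 Steps: plate 2,000 PGC/ERR cells per well; incubate 6 h at 37 C with 5% CO2; transfer compounds from DMSO stocks by pin tool; incubate 18 h at 37 C; add One-Glo; measure luminescence 30 min later.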

[13] = qHTS assay to identify small molecule agonists of the estrogen related receptor signaling pathway with the pleiotropic PPARgamma coactivator (PGC) from Tox21 10K library (AID 1224842); further: nearly all actives have a fitted effect of over 15% in size
Outline: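 PGC/ERR reporter cells (NTP line) were seeded 2,000 per well, rested 6 h at 37 C/5% CO2, then pin-dosed with compounds in DMSO for 18 h at 37 C; luciferase read by One-Glo luminescence after 30 min at room temperature.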

[14] = biological target: Thyrotropin receptor (Homo sapiens) (UniProt P16473); assay: qHTS assay to identify small molecule agonists of the thyroid stimulating hormone receptor (TSHR) signaling pathway (AID 1224843; calls by dose curve; further: nearly all actives have a fitted effect of over 45% in size)
Outline: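 Using 15 concentrations per compound in triplicate, cAMP production was monitored in TSHR-HEK293 cells after 30 min compound incubation at RT; HTRF reagents followed, with fluorescence intensity recorded after 1 h.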

[15] = qHTS assay to identify small molecule agonists of the hypoxia (HIF-1) signaling pathway - cell viability counter screen (AID 1224844; calls by dose curve; further: nearly all actives have a fitted effect of over 50% in size)
Outline: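 Cytotoxicity was measured in parallel with the HRE-driven beta-lactamase readout: after 17 hrs of compound exposure at 37C, HRE-bla ME-180 cells received CellTiter-Glo and luminescence was recorded 30 min later.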

[16] = qHTS assay to identify small molecule agonists of H2AX (AID 1224845; active means well fitted activation curve with a large enough effect in the signal ratio in the repeat runs, not every such curve was filed as active; the % refers to the signal ratio)
Outline: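 Wild-type CHO-K1 cells plated overnight, then exposed 3 hr at 37C to compounds at 15 concentrations (0.76% DMSO). Lysed, then HTRF anti-pH2AX(S139)-cryptate/anti-H2AX-d2 detection after 24 hr at room temperature; emissions 665 and 620 nm.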

[17] = qHTS assay to identify small molecule agonists of the hypoxia (HIF-1) signaling pathway (AID 1224846; active means well fitted activation curve with a large enough effect in the signal ratio in the repeat runs, not every such curve was filed as active; the % refers to the signal ratio)
Outline: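 Compounds from the Tox21 10K library, dissolved in DMSO, are tested for induction of a hypoxia response element–controlled beta-lactamase reporter in ME-180 cells. Exposure lasts 17 hrs at 37C after a 5 hr settling period, followed by CCF4-AM FRET substrate.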

[18] = qHTS assay to identify small molecule agonists of H2AX - cell viability counter screen (AID 1224847; calls by dose curve; further: top concentration of the series differs between compounds; nearly all actives have a fitted effect of over 30% in size)
Outline: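 CHO-K1 wt, 1000 cells/well, o/n 37C; cpds 15 conc, 3 h 37C, 0.76% DMSO; CellTiter-Glo, 30 min RT, luminescence.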

[19] = qHTS assay to identify small molecule antagonists of the estrogen related receptor (ERR) signaling pathway from Tox21 library (AID 1224848); further: nearly all actives have a fitted effect of over 50% in size
Outline: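 Tox21 10K compounds in DMSO tested for ERR pathway antagonism in NTP's ERR cell line; 18 h, 37 C exposure; ONE-Glo luminescence.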

[20] = biological target: Nuclear receptor subfamily 1 group I member 3 (Homo sapiens) (UniProt Q14994); assay: qHTS assay to identify small molecule agonists of the constitutive androstane receptor (CAR) signaling pathway (AID 1224839); further: nearly all actives have a fitted effect of over 15% in size
Outline: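 Luminescence read-out (ONE-Glo, 30 min, room temperature) from double-stable HepG2-CYP2B6-hCAR cells exposed 24 h to 15-point compound series in presence of 0.75 uM PK11195 final.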

Chain of Nuclear receptor subfamily 1 group I member 3 (Homo sapiens) (Q14994 whole entry, looked up): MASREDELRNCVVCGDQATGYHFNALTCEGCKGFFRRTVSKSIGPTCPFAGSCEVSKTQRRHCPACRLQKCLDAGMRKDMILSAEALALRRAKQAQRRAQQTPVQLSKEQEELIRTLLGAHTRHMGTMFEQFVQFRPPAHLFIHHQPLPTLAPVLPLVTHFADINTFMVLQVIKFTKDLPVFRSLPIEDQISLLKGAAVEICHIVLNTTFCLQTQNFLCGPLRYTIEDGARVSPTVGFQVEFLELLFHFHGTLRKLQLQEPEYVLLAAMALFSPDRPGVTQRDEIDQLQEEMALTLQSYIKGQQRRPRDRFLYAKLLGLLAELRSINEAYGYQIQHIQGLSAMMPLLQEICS
Chain of Thyrotropin receptor (Homo sapiens) (P16473 whole entry, looked up): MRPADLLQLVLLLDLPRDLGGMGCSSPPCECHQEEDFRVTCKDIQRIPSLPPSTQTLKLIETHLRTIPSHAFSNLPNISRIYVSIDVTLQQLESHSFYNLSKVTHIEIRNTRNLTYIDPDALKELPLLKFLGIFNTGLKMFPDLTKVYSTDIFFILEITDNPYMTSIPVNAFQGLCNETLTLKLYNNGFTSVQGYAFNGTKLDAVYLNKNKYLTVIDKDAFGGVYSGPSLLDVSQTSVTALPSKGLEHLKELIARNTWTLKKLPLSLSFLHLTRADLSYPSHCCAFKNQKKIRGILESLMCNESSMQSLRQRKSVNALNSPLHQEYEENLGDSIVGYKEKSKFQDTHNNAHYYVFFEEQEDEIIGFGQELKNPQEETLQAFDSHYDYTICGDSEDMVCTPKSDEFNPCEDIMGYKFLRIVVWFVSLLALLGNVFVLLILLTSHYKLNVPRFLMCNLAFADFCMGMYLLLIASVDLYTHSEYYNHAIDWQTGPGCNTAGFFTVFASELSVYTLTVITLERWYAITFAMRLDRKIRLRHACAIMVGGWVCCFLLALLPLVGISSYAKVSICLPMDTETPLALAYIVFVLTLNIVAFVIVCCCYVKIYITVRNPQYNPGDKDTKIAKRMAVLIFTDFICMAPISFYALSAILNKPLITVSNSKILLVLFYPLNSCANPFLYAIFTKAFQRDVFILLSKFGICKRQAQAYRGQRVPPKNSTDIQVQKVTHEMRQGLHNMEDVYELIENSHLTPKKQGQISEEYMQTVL
Chain of Luciferin 4-monooxygenase (Photinus pyralis) (P08659 whole entry, looked up): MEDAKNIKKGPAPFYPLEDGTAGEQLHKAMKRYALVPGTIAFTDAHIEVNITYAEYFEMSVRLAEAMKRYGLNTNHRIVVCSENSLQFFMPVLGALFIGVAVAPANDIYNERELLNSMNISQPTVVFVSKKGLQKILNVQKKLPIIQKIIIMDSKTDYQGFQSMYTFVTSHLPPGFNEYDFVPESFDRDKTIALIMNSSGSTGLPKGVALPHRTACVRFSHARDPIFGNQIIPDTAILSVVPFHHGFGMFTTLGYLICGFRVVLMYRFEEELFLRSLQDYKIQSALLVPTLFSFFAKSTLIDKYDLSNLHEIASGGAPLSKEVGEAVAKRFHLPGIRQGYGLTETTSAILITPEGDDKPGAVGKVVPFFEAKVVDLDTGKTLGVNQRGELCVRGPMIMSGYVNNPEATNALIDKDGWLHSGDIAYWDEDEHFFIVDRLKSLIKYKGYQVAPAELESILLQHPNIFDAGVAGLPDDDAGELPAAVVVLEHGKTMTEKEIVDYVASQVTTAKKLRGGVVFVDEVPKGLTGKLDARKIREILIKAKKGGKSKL
Chain of Retinoic acid receptor RXR-alpha (Homo sapiens) (P19793 whole entry, looked up): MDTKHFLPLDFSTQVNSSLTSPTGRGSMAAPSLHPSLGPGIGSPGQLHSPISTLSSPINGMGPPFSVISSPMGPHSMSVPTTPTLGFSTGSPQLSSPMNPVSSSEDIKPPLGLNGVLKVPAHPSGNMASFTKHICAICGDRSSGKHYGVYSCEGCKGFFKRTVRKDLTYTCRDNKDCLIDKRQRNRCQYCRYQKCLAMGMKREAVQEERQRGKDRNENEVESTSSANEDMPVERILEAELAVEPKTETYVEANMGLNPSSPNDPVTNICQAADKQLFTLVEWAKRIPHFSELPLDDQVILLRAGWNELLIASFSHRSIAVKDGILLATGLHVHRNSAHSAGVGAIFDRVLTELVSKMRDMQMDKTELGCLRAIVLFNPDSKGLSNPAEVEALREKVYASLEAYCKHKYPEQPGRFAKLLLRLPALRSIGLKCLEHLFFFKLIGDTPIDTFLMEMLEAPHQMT

SMILES | Potency [1] | outcome [2] | outcome [3] | Potency [4] | Potency [5] | Potency [6] | Potency [7] | outcome [8] | Potency [9] | Potency [10] | outcome [11] | Potency [12] | outcome [13] | outcome [14] | outcome [15] | outcome [16] | outcome [17] | Potency [18] | Potency [19] | Potency [20]
CCN(CCO)c1cccc(C)c1 | inactive | inactive | inactive | inactive | inactive | inactive | inactive | inactive | inactive | inactive | inactive | inactive | inactive | inactive | inactive | inactive | inactive | inactive | inactive | –
CC(C)COC(=O)COc1ccc(Cl)cc1Cl | inactive | inactive | inactive | inactive | inactive | inactive | 11.2 µM (active) | inactive | inactive | – | inactive | inactive | inactive | – | inactive | – | inactive | inactive | inactive | –
CCOc1ccc(NC(=O)OC(C)C)cc1OCC | inactive | inactive | inactive | inactive | inactive | inactive | inactive | inactive | inactive | inactive | inactive | – | – | – | inactive | inactive | inactive | inactive | – | inactive
Cc1nc2ccccc2c(=O)o1 | inactive | inactive | inactive | inactive | inactive | inactive | inactive | inactive | inactive | inactive | inactive | – | – | inactive | inactive | inactive | inactive | inactive | – | –
O=S1(=O)CCCC1 | inactive | inactive | inactive | inactive | inactive | inactive | inactive | inactive | inactive | inactive | inactive | – | – | – | inactive | inactive | inactive | inactive | – | inactive
O=c1[nH]c(=O)c2ccccc2o1 | inactive | inactive | inactive | inactive | inactive | inactive | inactive | inactive | inactive | – | inactive | inactive | inactive | inactive | – | inactive | inactive | inactive | inactive | –
O=[Si]=O | inactive | inactive | inactive | inactive | inactive | inactive | inactive | inactive | inactive | – | inactive | inactive | inactive | – | inactive | inactive | inactive | – | inactive | –
